In PubChem BioAssay AID1852 (Sanford-Burnham Center for Chemical Genomics, 2009):
About 1,100 (44%) of roughly 2,500 compounds were called active. The set was probably picked from earlier hits. Some of the results follow. Values without a mark were called inactive.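 The calls were made as follows: active = inhibition above 50% at 4 µM in the single-point screen; inactive = inhibition of 50% or less.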

Experiment: blockers of TNF-a NF-kB luciferase induction – cell-based, HEK293T NF-kB-Luc, luminescence, selectivity assay for NOD1/NOD2 signaling inhibitor project, primary screen (AID 1852)
Conditions: TNF-a induced, 14 h, at 4 µM, active compounds read high

Structure (SMILES)	inhibition
CCN1/C(=C/c2ccc3cc(C)cc(C)c3[n+]2CC)Sc2cc(C)ccc21	79.4% (active)
COc1ccc(CC(=O)N(Cc2ccccc2)c2ccccc2)cc1S(=O)(=O)N1CCOCC1	13.5%
O=C(Nc1nc2ccccc2n1CCOc1ccc(Cl)cc1)c1ccco1	102% (active)
COC(=O)c1ccccc1OCCCOc1ccc(C)cc1OC	-116%
Cc1nc(Nc2cnc(/C=C/c3cc(C(=O)Nc4cccc(C(F)(F)F)c4)ccc3C)cn2)cc(N2CCNCC2)n1	-21.5%
Cc1ccc(S(=O)(=O)/N=C2/C=C(Sc3ncn[nH]3)C(=O)c3ccccc32)c(C)c1	100% (active)
CC(=O)N1CCc2cc(S(=O)(=O)NCc3ccc(C)cc3)ccc21	26.3%
CC(C(=O)N1CCN(c2ccccc2F)CC1)c1ccc([N+](=O)[O-])cc1 (stereo not given)	-32.5%
COc1ccc(-c2cc(=O)oc3cc(OCC(=O)Nc4ccc(CCO)cc4)ccc23)cc1	38.3%
CCC(C)(C)c1ccc(OCCCC[n+]2cccc(C)c2)c(C(C)(C)CC)c1	41.5%
N#Cc1c(-c2cccs2)nc(SCc2ccc(Cl)cc2)[nH]c1=O	31.4%
COc1cccc(C(=O)Nc2sc3c(c2C(=O)O)CCCC3)c1	30.7%
Cc1cccc2cc(/C=N/NC(=O)c3ccccc3O)c(Cl)nc12	63.3% (active)
CC(=O)Nc1ccccc1OCC(=O)c1cc(C)n(Cc2cccs2)c1C	28.3%
Cc1ccnn1CCC(=O)N1CCCC(Nc2ccc(F)c(F)c2)C1 (stereo not given)	21.6%
COc1ccc(OCc2cc(C(=O)N3CCC(c4ccccc4)CC3)no2)c(Cl)c1	-96.3%
CC(/C=C/c1ccccc1)=N/NC(=O)c1cc([N+](=O)[O-])cc([N+](=O)[O-])c1	102% (active)
CC(C)c1ccc(-c2nc3ccccc3s2)cc1	14.5%
C=CCn1c(C)cc(C(=O)COc2ccc(C)nc2[N+](=O)[O-])c1C	30%
O=C(Nc1nc2ccc([N+](=O)[O-])cc2s1)c1ccc(S(=O)(=O)N2CCCc3ccccc32)cc1	68.8% (active)
CN(C)S(=O)(=O)c1cccc(NC(=O)c2ccc(COc3ccccc3)cc2)c1	80.7% (active)
O=C(Nc1ccc(S(=O)(=O)N2CCOCC2)cc1)c1ccc(CN2CCc3ccccc3C2)cc1	65.5% (active)
O=C1CN(C(=O)Cn2ncc(Cl)c(Cl)c2=O)c2ccccc2N1	40.3%

Structure (SMILES)	inhibition
Cc1cc(C(=O)COC(=O)c2ccccc2Br)c(C)n1CC1CCCO1 (stereo not given)	-5.9%
CC(C)(C)OC(=O)CNC(=O)c1[nH]cnc1C(=O)NC1CCN(C(=O)OC(C)(C)C)CC1	-15.2%
Cc1cc(C(=O)CN2C(=O)c3ccccc3S2(=O)=O)c(C)n1CC1CCCO1 (stereo not given)	96.8% (active)
Cc1c(C#N)c(NC(=O)CCl)n(Cc2cccs2)c1C	101% (active)
C/C(Cl)=C/Cn1c(SC(C)C)nc2c1c(=O)[nH]c(=O)n2C	-13.9%
Oc1nc(Nc2cccc(Cl)c2)sc1/C=C1\C=Nc2ccccc21	-12.4%
Brc1ccc2ncnc(Nc3ccc(N4CCOCC4)cc3)c2c1	83.9% (active)
COCCC1CCCCN1C(=O)c1cc(COc2ccc(-n3cncn3)cc2)on1 (stereo not given)	15.4%
O=C(Nc1sc2c(c1C(=O)O)CCCC2)c1ccc(Cl)cc1	29.8%
O=C(Nc1ccc(S(=O)(=O)N2CCCC2)cc1)c1ccc(Br)o1	6%
C/C(=N/NC(=S)Nc1cccc(C)c1)c1cccc([N+](=O)[O-])c1	6.4%
Cc1cc(SCC(=O)OC/C(O)=C(\C#N)c2nc3ccccc3[nH]2)c(C)cc1Br	59.5% (active)
COc1ccc2cc3c(N)nn(C(=O)Cc4c[nH]c5ccccc45)c3nc2c1	91.9% (active)
CCC1C/C(=C\c2cc(OC)c(OC)cc2OC)C(=O)/C(=C/c2cc(OC)c(OC)cc2OC)C1 (stereo not given)	36.6%
Oc1c(N=NC(=S)Nc2ccccc2F)c2ccccc2n1Cc1ccccc1F	7.6%
COc1ccc(OC)c(S(=O)(=O)Nc2ccc(O)c3ccccc23)c1	62.6% (active)
COc1ccc(S(=O)(=O)/N=C2\C=C(Nc3ccc(O)cc3)C(=O)c3ccccc32)cc1	101% (active)
C/C(=N\NC(=O)c1c(C)nc2ccccn12)c1ccc(O)cc1O	69.2% (active)
Cc1ccnc(NC(=O)Nc2ccc3c(c2)N(C)C(=O)CS3)c1	-55.6%
CC1CCC/C=C/C(=O)c2c(O)cc(O)cc2CC(=O)O1 (stereo not given)	74.9% (active)
Cc1ccc(-c2n[nH]c(=O)c3ccccc23)cc1S(=O)(=O)Nc1ccccc1	14.6%
COc1ccc(/C=C/C(=O)c2c(C)cc(C)[nH]c2=O)c2ccccc12	20.8%
